GIRK2 activator – activators of NPY4-receptor-primed GIRK2 channels, summary, cell-based, HEK293, thallium flux | activation (% efficacy), % for hits at 37.5 µM | HEK293 GIRK2/NPY4 cells, thallium flux fluorescence | 34,000 tested, under 10 active;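 active = primary screen hit, no activity in plain HEK293 cells, and in GIRK2-only cells above 5% efficacy rising with concentration; inactive = the rest, including fluorescent compounds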;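 note: efficacy is normalized control-subtracted fluorescence 15 s after thallium addition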
AMPAR-TARP mod – modulators of GluA2-stargazin AMPA receptor complexes, primary screen, cell-based, membrane potential dye; HEK293 GluA2+stargazin, membrane potential dye (FDSS), glutamate EC50; hits were called plate by plate, in both directions; calls only at 30 µM; Voltage-dependent calcium channel gamma-2 subunit (Mus musculus) + Glutamate receptor 2 …; hit rate 3.5% among 40,000; AID 1259245, 2017;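 active = any of four per-well response measures lying three or more SD from its plate-wide compound average, in either direction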
* marks the source's active call; other numbers are inactive results; i = inactive; nt = no result shown; + = active, no number. The full list was thinned out, with hits kept by preference.

SMILES	GIRK2 activator	AMPAR-TARP mod
COC(=O)N1CCC(CNC(=O)c2cc(C)oc2C)CC1	i	i
COc1cc(OC)c(NC(=O)NCCNc2nc(C)cc(N3CCCCC3)n2)cc1Cl	i	+
CN(C)S(=O)(=O)c1ccc(C(=O)Nc2ccc(OC(F)(F)F)cc2)o1	i	+
CCOc1ccc(C(=O)Nc2ccc3c(c2)CCC(=O)N3Cc2ccccc2)cc1OCC	i	i
CCN(CC)S(=O)(=O)c1ccc(C(=O)Nc2nnc(-c3ccc(Br)s3)o2)cc1	i	+
COC(=O)c1ccc(C(=O)Nc2sc3c(c2-c2nc4ccccc4s2)CCN(C(C)C)C3)cc1	nt	i
COc1cccc(C(=O)NCC(c2ccsc2)N2CCOCC2)c1OC (configuration not stated)	i	i
COc1ccc(CCNC(=O)CC2CCCCN2S(=O)(=O)c2ccc(F)cc2)cc1 (configuration not stated)	nt	+
CCCNC(=O)CCCCn1c(=O)c2ccccc2n(CC(=O)Nc2cccc(SC)c2)c1=O	i	i
COC(=O)CSc1ccnc2c1c(=O)n(C)c(=O)n2C	i	+
COc1ccccc1NC(=O)c1ccc(S(=O)(=O)N(C)C2CCCCC2)cc1	nt	i
O=C(NCC(c1cccc2ccccc12)N1CCOCC1)c1ccc(Br)cc1 (configuration not stated)	i	+
CCCCN(C)C(=O)Cn1c(C(C)NC(=O)c2ccco2)nc2ccccc21 (configuration not stated)	nt	i
Cc1ccc(-n2nnc(C(=O)OCc3nc(-c4ccccc4C)oc3C)c2C)cc1	nt	+
O=C(NCc1ccc2c(c1)OCO2)C(=O)NCC1CCN(Cc2ccco2)CC1	i	i
CSc1ccc(-c2noc(CSc3nc4ccccc4c(=O)n3Cc3ccco3)n2)cc1	nt	i
COc1cccc(C(CNC(=O)C(=O)Nc2cc(C)nc3ccccc23)N2CCOCC2)c1 (configuration not stated)	i	i
Cc1cc(C)c(NC(=O)CN2C(=O)c3ccccc3S2(=O)=O)c(C)c1	i	i
CN(C)C(=O)Cc1ccc(NC(=O)Nc2ccc(Cl)c(Cl)c2)cc1	i	+
CC(=O)c1ccc(C(=O)Nc2nnc(-c3cc(C)n(C)n3)o2)cc1	i	+
COc1cccc(CNC(=O)CC2CCCCN2S(=O)(=O)c2ccc(Cl)cc2)c1 (configuration not stated)	nt	i
O=S(=O)(NCC(O)(c1ccccc1)C(F)(F)F)c1ccccc1Cl (configuration not stated)	i	i
O=C(NCC(O)(c1cccs1)C1CC1)C1CCC1 (configuration not stated)	i	i
COc1ccc(NC(=O)C(C)Sc2nnnn2-c2ccc(OC)cc2)cc1 (configuration not stated)	nt	i
O=C(Nc1nc2ccccc2s1)c1cc(-c2cccs2)n(C2CCS(=O)(=O)C2)n1 (configuration not stated)	i	i
SMILES	GIRK2 activator	AMPAR-TARP mod
Cc1cc(C)c(S(=O)(=O)Nc2ccc(F)cc2)c(C)c1N(C)S(C)(=O)=O	i	i
Cc1cc(C)c(NC2=C/C(=N/S(=O)(=O)c3cccs3)c3ccccc3C2=O)c(C)c1	nt	+
COc1cc(-c2nnc(NC(=O)c3ccc(OC(C)C)cc3)o2)cc(OC)c1OC	nt	i
Cc1ccc(S(=O)(=O)Nc2cc(-c3ccc(F)cc3)nn2C2CCS(=O)(=O)C2)cc1 (configuration not stated)	i	i
O=C(COc1ccccc1F)NCC(O)c1ccc(C(F)(F)F)cc1 (configuration not stated)	i	nt
CCOc1ccc(-n2c(C)c(C)n3c4c(=O)[nH]c(=O)n(C)c4nc23)cc1	nt	i
CSCCn1c(=NC(=O)c2cc(C)no2)sc2ccccc21	i	i
Cn1c(=O)c2cc(C(=O)Nc3cccc(S(N)(=O)=O)c3)sc2n(C)c1=O	i	+
COc1cccc(-n2nnc3c(N4CCN(C(=O)CC(C)(C)C)CC4)ncnc32)c1	nt	i
CCOC(=O)Cn1c(=NC(=O)c2cc(C)no2)sc2cc(SC)ccc21	i	i
COc1ccccc1-c1coc2cc(OCc3ccc(F)cc3)ccc2c1=O	nt	i
CN(C)C(CNC(=O)c1ccccc1Cl)c1cccc2ccccc12 (configuration not stated)	nt	i
Cc1ccc(-c2cc(C(F)F)n3ncc(C(=O)n4c(C)nc5ccccc54)c3n2)cc1	nt	i
CCOc1ccc2ccccc2c1C(=O)NCC(c1cccc(OC)c1)N1CCOCC1 (configuration not stated)	i	+
Cn1c(CSc2nc(N)cc(N)n2)nnc1SCC(=O)NC1CCCCC1	nt	i
COc1ccc(NC(=O)c2ccc(Cl)c(S(=O)(=O)N3CCCCCC3)c2)c(OC)c1	nt	i
Cc1cccnc1NC(=O)COc1ccc2c(c1)C(=O)CC2	i	i
O=C1S/C(=C\c2cccc([N+](=O)[O-])c2)C(=O)N1c1ccc(F)cc1	i	+
